The campaign covered roughly 5,500 compounds. About 2,000 (36%) were called active. Not shown: some 18% with an inconclusive outcome. Rule as the data show it: active = normalized growth mostly below about 0.91 (no sharp cut-off); inconclusive = no clear call, values can overlap the other calls; inactive = mostly above about 0.92. Some of the results follow.
Experiment: chemical genetic growth profiling, strain panel (AID 1159580);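 also: tested at 20 µM; growth read once vehicle control cultures reached saturation at 30 °C; 1 = growth at the plate median or of vehicle wells; lower values mean less growth of the strain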
Details: growth OD

Measured: normalized growth

C#CC1(O)CCC2C3CCC4=CC(=O)CCC4(C)C3CCC21C (stereo unspecified)
active: S. cerevisiae deletion strains, locus YNL307C, strain MCK1, stronger effect = lower value 0.906 | S. cerevisiae deletion strains, locus YOR184W, strain ser1, stronger effect = lower value 0.87 | S. cerevisiae deletion strains, locus YOR270C, strain vph1, stronger effect = lower value 0.727
inactive: S. cerevisiae deletion strains, locus YKL009W, strain mrt4, stronger effect = lower value 0.945 | S. cerevisiae deletion strains, locus YKL068W, stronger effect = lower value 0.991 | S. cerevisiae deletion strains, locus YKL085W, strain MDH1 (second series), stronger effect = lower value 0.99 | S. cerevisiae deletion strains, locus YKL085W, strain MDH1, stronger effect = lower value 0.99 | S. cerevisiae deletion strains, locus YKL160W, strain elf1, stronger effect = lower value 0.979 | S. cerevisiae deletion strains, locus YKL190W, strain CNB1, stronger effect = lower value 0.997 | S. cerevisiae deletion strains, locus YKR001C, strain vps1, stronger effect = lower value 0.99 | S. cerevisiae deletion strains, locus YKR026C, strain gcn3, stronger effect = lower value 0.991 | S. cerevisiae deletion strains, locus YKR091W, strain srl3, stronger effect = lower value 0.977 | S. cerevisiae deletion strains, locus YLL001W, strain dnm1, stronger effect = lower value 1 | S. cerevisiae deletion strains, locus YLL026W, stronger effect = lower value 0.986 | S. cerevisiae deletion strains, locus YLL041C, strain sdh2, stronger effect = lower value 0.998 | S. cerevisiae deletion strains, locus YLR027C, strain aat2, stronger effect = lower value 0.986 | S. cerevisiae deletion strains, locus YLR039C, strain RIC1, stronger effect = lower value 1.31 | S. cerevisiae deletion strains, locus YLR058C, strain SHM2, stronger effect = lower value 0.986 | S. cerevisiae deletion strains, locus YLR102C, strain apc9, stronger effect = lower value 0.978 | S. cerevisiae deletion strains, locus YLR113W, strain HOG1, stronger effect = lower value 1.03 | S. cerevisiae deletion strains, locus YLR221C, strain rsa3, stronger effect = lower value 1 | S. cerevisiae deletion strains, locus YLR258W, strain gsy2, stronger effect = lower value 0.983 | S. cerevisiae deletion strains, locus YLR262C, strain YPT6 (second series), stronger effect = lower value 1.05 | S. cerevisiae deletion strains, locus YLR262C, strain YPT6, stronger effect = lower value 1.2 | S. cerevisiae deletion strains, locus YLR268W, strain sec22, stronger effect = lower value 0.987 | S. cerevisiae deletion strains, locus YLR320W, strain mms22, stronger effect = lower value 0.997 | S. cerevisiae deletion strains, locus YLR330W, strain CHS5, stronger effect = lower value 0.988 | S. cerevisiae deletion strains, locus YLR342W, strain FKS1 (second series), stronger effect = lower value 0.909 | S. cerevisiae deletion strains, locus YLR342W, strain FKS1, stronger effect = lower value 0.988 | S. cerevisiae deletion strains, locus YLR357W, strain rsc2, stronger effect = lower value 1 | S. cerevisiae deletion strains, locus YLR370C, strain arc18, stronger effect = lower value 0.975 | S. cerevisiae deletion strains, locus YLR371W, strain rom2, stronger effect = lower value 0.987 | S. cerevisiae deletion strains, locus YLR384C, strain iki3, stronger effect = lower value 0.99 | S. cerevisiae deletion strains, locus YLR418C, strain cdc73, stronger effect = lower value 0.921 | S. cerevisiae deletion strains, locus YML016C, strain PPZ1, stronger effect = lower value 0.989 | S. cerevisiae deletion strains, locus YML032C, strain rad52, stronger effect = lower value 0.99 | S. cerevisiae deletion strains, locus YML120C, strain ndi1, stronger effect = lower value 0.99 | S. cerevisiae deletion strains, locus YML124C, strain tub3, stronger effect = lower value 0.991 | S. cerevisiae deletion strains, locus YMR058W, strain fet3, stronger effect = lower value 0.948 | S. cerevisiae deletion strains, locus YMR078C, strain ctf18, stronger effect = lower value 0.976 | S. cerevisiae deletion strains, locus YMR125W, strain sto1, stronger effect = lower value 0.967 | S. cerevisiae deletion strains, locus YMR129W, stronger effect = lower value 0.988 | S. cerevisiae deletion strains, locus YMR205C, strain PFK2, stronger effect = lower value 0.991 | S. cerevisiae deletion strains, locus YMR223W, strain ubp8, stronger effect = lower value 0.957 | S. cerevisiae deletion strains, locus YMR231W, strain pep5, stronger effect = lower value 0.997 | S. cerevisiae deletion strains, locus YMR263W, strain SAP30, stronger effect = lower value 1.01 | S. cerevisiae deletion strains, locus YMR307W, strain GAS1, stronger effect = lower value 1.14 | S. cerevisiae deletion strains, locus YNL067W, strain RPL9B, stronger effect = lower value 1.02 | S. cerevisiae deletion strains, locus YNL071W, strain lat1, stronger effect = lower value 1 | S. cerevisiae deletion strains, locus YNL153C, strain GIM3, stronger effect = lower value 1.04 | S. cerevisiae deletion strains, locus YNL183C, strain NPR1, stronger effect = lower value 0.955 | S. cerevisiae deletion strains, locus YNL209W, strain ssb2, stronger effect = lower value 0.988 | S. cerevisiae deletion strains, locus YNL233W, strain BNI4, stronger effect = lower value 1.02 | S. cerevisiae deletion strains, locus YNL248C, strain rpa49, stronger effect = lower value 0.987 | S. cerevisiae deletion strains, locus YNL250W, strain rad50, stronger effect = lower value 0.978 | S. cerevisiae deletion strains, locus YNL271C, strain bni1, stronger effect = lower value 0.979 | S. cerevisiae deletion strains, locus YNL298W, strain CLA4, stronger effect = lower value 0.954 | S. cerevisiae deletion strains, locus YNL322C, strain KRE1 (second series), stronger effect = lower value 1 | S. cerevisiae deletion strains, locus YNR049C, strain mso1, stronger effect = lower value 0.965 | S. cerevisiae deletion strains, locus YNR052C, strain pop2, stronger effect = lower value 0.966 | S. cerevisiae deletion strains, locus YOL147C, strain pex11, stronger effect = lower value 0.994 | S. cerevisiae deletion strains, locus YOR001W, strain rrp6, stronger effect = lower value 0.998 | S. cerevisiae deletion strains, locus YOR061W, strain CKA2, stronger effect = lower value 0.986 | S. cerevisiae deletion strains, locus YOR069W, strain VPS5, stronger effect = lower value 0.981 | S. cerevisiae deletion strains, locus YOR070C, strain gyp1, stronger effect = lower value 0.992 | S. cerevisiae deletion strains, locus YOR080W, strain dia2, stronger effect = lower value 0.972 | S. cerevisiae deletion strains, locus YOR083W, strain WHI5, stronger effect = lower value 0.948 | S. cerevisiae deletion strains, locus YOR106W, strain vam3, stronger effect = lower value 0.965 | S. cerevisiae deletion strains, locus YOR136W, strain idh2, stronger effect = lower value 0.977 | S. cerevisiae deletion strains, locus YOR144C, strain elg1, stronger effect = lower value 0.975 | S. cerevisiae deletion strains, locus YOR231W, strain MKK1, stronger effect = lower value 1.02 | S. cerevisiae deletion strains, locus YOR265W, strain rbl2, stronger effect = lower value 0.988 | S. cerevisiae deletion strains, locus YOR290C, strain snf2, stronger effect = lower value 0.974 | S. cerevisiae deletion strains, locus YOR316C, strain cot1, stronger effect = lower value 0.979 | S. cerevisiae deletion strains, locus YPL051W, strain arl3, stronger effect = lower value 1.01 | S. cerevisiae deletion strains, locus YPL078C, strain atp4, stronger effect = lower value 0.987 | S. cerevisiae deletion strains, locus YPL106C, strain sse1, stronger effect = lower value 0.985 | S. cerevisiae deletion strains, locus YPL240C, strain hsp82, stronger effect = lower value 0.988 | S. cerevisiae deletion strains, locus YPL241C, strain CIN2, stronger effect = lower value 0.99 | S. cerevisiae deletion strains, locus YPL256C, strain CLN2, stronger effect = lower value 0.994 | S. cerevisiae deletion strains, locus YPR119W, strain clb2, stronger effect = lower value 0.983 | S. cerevisiae deletion strains, locus YPR141C, strain kar3, stronger effect = lower value 0.982 | S. cerevisiae deletion strains, locus YPR163C, strain tif3, stronger effect = lower value 0.977 | S. cerevisiae deletion strains, locus YPR167C, strain met16, stronger effect = lower value 0.97 | S. cerevisiae deletion strains, strain wtn01, stronger effect = lower value 0.955 | S. cerevisiae strains, strain wild type, stronger effect = lower value 0.99

— PubChem BioAssay AID1159580 (chemical genetic matrix, 2015)
